SARS PLpro yeast – qHTS of Yeast-based Assay for SARS-CoV PLP. 0.19% of 330,000 active. Potency, µM (highest dose often 32.9 µM), usual class: activators. S. cerevisiae expressing SARS-CoV PLpro, growth rescue; calls by dose curve; also: nearly all actives have a fitted effect of over 55% in size
LmPK inhibitor – qHTS Assay for Inhibitors of Leishmania Mexicana Pyruvate Kinase (LmPK) | Q27686 | purified LmPK, Kinase-Glo ATP luminescence, 1 h | Potency, µM (doses to about 57.5 µM), most hits filed as inhibitors | 0.37% of 290,000 active
Target sequence (Q27686 whole entry, looked up): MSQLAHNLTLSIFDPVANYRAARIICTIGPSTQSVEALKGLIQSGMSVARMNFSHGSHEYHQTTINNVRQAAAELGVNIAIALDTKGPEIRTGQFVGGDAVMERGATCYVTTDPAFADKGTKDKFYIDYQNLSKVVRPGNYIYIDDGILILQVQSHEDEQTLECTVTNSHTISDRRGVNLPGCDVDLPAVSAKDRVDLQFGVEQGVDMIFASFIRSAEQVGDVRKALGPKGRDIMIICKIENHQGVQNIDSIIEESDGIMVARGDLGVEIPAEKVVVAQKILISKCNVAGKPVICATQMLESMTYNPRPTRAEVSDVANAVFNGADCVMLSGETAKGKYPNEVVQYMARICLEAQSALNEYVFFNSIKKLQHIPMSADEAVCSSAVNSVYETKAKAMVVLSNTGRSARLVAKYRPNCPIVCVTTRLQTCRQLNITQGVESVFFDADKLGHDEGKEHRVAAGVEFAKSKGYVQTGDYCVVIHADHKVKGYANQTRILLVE
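Screened at intermediate enzyme activity to detect both inhibitors and activators: LmPK at 0.1 nM, with a 0.5 nM enzyme column as activation reference. PEP 0.5 mM, ADP 0.1 mM; ATP detected by luminescence after 1 h.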
AMA1 RON2 block – qHTS for Inhibitors of AMA1-RON; Towards Development of Antimalarial Drug Lead: Primary Screen; AlphaScreen AMA1-biotinylated RON2 peptide binding; Potency, µM (top dose mostly 58.2 µM), most hits filed as inhibitors; 0.2% of 360,000 active; also: nearly all actives have a fitted effect of over 45% in size
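AMA1 (3D7) with his tag at 25 nM final met compounds first, then biotinylated RON2 peptide at 25 nM; detection used donor plus acceptor beads, 10 µg/mL apiece, read by AlphaScreen after 30 min at room temperature.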
RE007 growth inh – qHTS Assay for Inhibitors of the HIV-1 protein Vpr; S. pombe RE007 Vpr strain, BacTiter-Glo ATP luminescence, 24 h; Potency, µM (highest dose often 92.2 µM), hits mostly inhibitors; 0.21% of 360,000 active; active = well fitted falling curve with a large enough effect; inconclusive = small, poorly fitted or top-dose-only effect; inactive = no such curve, though single readings can be large or run the other way; also: nearly all actives have a fitted effect of over 50% in size
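Fission yeast RE007 carrying one integrated HIV-1 vpr copy, seeded at OD 0.01 in PMG+AL medium with 23 nL pinned compound. Grown 24 h at 30 degrees; viability read by BacTiter-Glo luminescence after 5 min.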
TbPYK inhibitor – qHTS of Trypanosoma Brucei Inhibitors. pyruvate kinase (Trypanosoma brucei), Q57TT1. TbPYK enzyme, Kinase-Glo Plus ATP luminescence, 45 min. Potency, µM (top dose mostly 76.8 µM), usual class: inhibitors. 0.12% of 410,000 active. AID 624173, 2012; also: nearly all actives have a fitted effect of over 50% in size
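TbPYK + substrate in 50 mM TEA pH 7.2, 100 mM KCl, 10 mM MgCl2, 0.05% BSA, 0.01% Tween-20; cpd pinned; ADP 130 uM final; 45 min RT; Kinase-Glo Plus 10 min; luminescence endpoint.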
Of the large screens only hits and unclear results are named; the others gave an inactive call. In the library only some 0.81% were active in any assay of this set; here they are far more common. Unless noted, calls follow the shape of the dose curve; as a rule, active = well fitted curve in the direction sought with a large enough effect; inconclusive = small, poorly fitted or top-dose-only effect, or another doubt; inactive = no such curve, though single readings can be large; an effect the other way counts as inactive or inconclusive.

CC(C)n1c(=O)[nH][nH]c1=S	TbPYK inhibitor 3.5µM
COc1ccc(-n2c(COc3ccc(C)cc3)n[nH]c2=S)cc1	TbPYK inhibitor inconclusive
CC(C)(C)c1cc(-c2n[nH]c(=S)n2-c2ccccc2F)n[nH]1	LmPK inhibitor 14.1µM, TbPYK inhibitor inconclusive
Cc1ccsc1/C=N/Nc1nc2ccccc2[nH]1	LmPK inhibitor 14µM
O=C(C1CCN(C2CC(=O)N(c3cccc(Cl)c3)C2=O)CC1)N1CCCCCC1 (configuration not stated)	RE007 growth inh 7.1µM
CCOC(=O)c1ncccc1NC(=O)CC(=O)Nc1cccnc1C(=O)OCC	AMA1 RON2 block 14µM (no result: SARS PLpro yeast, LmPK inhibitor)
Cc1ccc(C)c(N=Nc2nc3ccccc3n2C)c1	LmPK inhibitor inconclusive, AMA1 RON2 block 11µM, RE007 growth inh inconclusive
Cc1cc(N2CCOCC2)c(F)cc1C(=O)c1ccccc1	RE007 growth inh 13µM
COc1ccc(-c2n[nH]c(=S)n2-c2ccc(C)cc2)cc1	LmPK inhibitor 2µM, TbPYK inhibitor inconclusive
CC1CC(=O)N(c2ccc(Br)cc2)C(=O)C1	none
CCC(=O)Nc1ccccc1	none
COc1ccc(CC(=O)NCc2n[nH]c(=S)n2-c2ccccc2)cc1	TbPYK inhibitor inconclusive
O=C1CC(SCc2nc3ccccc3[nH]2)C(=O)N1c1ccc(F)c(Cl)c1 (configuration not stated)	none (no result: TbPYK inhibitor)
CCC1(CC)C(=O)N(c2ccccc2)C(=N)N(c2ccccc2)C1=O	none (no result: SARS PLpro yeast, LmPK inhibitor)
CC1CCN(C2CC(=O)N(c3ccc(Br)cc3Br)C2=O)CC1 (configuration not stated)	RE007 growth inh 40µM
S=c1[nH]nc(C2CC2c2ccc(Cl)cc2)n1-c1ccc(Cl)cc1 (configuration not stated)	TbPYK inhibitor inconclusive
Cc1ccc(-n2c(CCc3ccccc3)n[nH]c2=S)cc1C	LmPK inhibitor 14.1µM, TbPYK inhibitor inconclusive
Cc1ccc(OCCN(C)C(=O)C2CCC(=O)N(CCCN3CCOCC3)C2)cc1 (configuration not stated)	none
Cn1c2ccccc2c2ccc3c(c21)C(=O)C=CC3=O	TbPYK inhibitor 22µM (no result: SARS PLpro yeast, LmPK inhibitor)
CCOc1ccc(NC(=O)N(CCN2CCOCC2)Cc2ccc3c(c2)CCCN3CC)cc1	AMA1 RON2 block inconclusive
Cc1ccc2c(c1)c1ccc3c(c1n2C)C(=O)C=CC3=O	LmPK inhibitor inconclusive, TbPYK inhibitor inconclusive
CCCCC(=O)NN(C)c1nc(-c2ccccc2)nnc1C(F)(F)F	none
O.O=C([O-])CC([S-])C(=O)[O-].[Au+].[Na+].[Na+] (configuration not stated)	none (no result: SARS PLpro yeast, LmPK inhibitor, AMA1 RON2 block, RE007 growth inh)
CC(C)(C)OC(=O)N1CCC(c2c(C(=O)NCCN3CCC(Cc4ccccc4)CC3)cnn2-c2ccccc2)CC1	none (no result: SARS PLpro yeast, LmPK inhibitor, AMA1 RON2 block, RE007 growth inh)
O=C1CCCN1CCC1CCN(C2CC(=O)N(Cc3ccc(N4CCCC4=O)cc3)C2=O)CC1 (configuration not stated)	RE007 growth inh inconclusive
O=C1CC(N2CCC(c3nc4ccccc4o3)CC2)C(=O)N1c1ccc(Cl)c(C(F)(F)F)c1 (configuration not stated)	SARS PLpro yeast inconclusive, RE007 growth inh 28µM
Cc1ccc2nc(Cl)c3nnnn3c2c1	RE007 growth inh 25.1µM
COC(=O)c1c(NC(=O)/C(C#N)=C/c2ccccc2)sc2c1CCC2	none (no result: SARS PLpro yeast, LmPK inhibitor, AMA1 RON2 block, RE007 growth inh)
CCN1C=CC(=C2C(=O)c3ccccc3C2=O)C=C1	LmPK inhibitor 13µM, RE007 growth inh inconclusive, TbPYK inhibitor inconclusive
O=C(N/N=C/c1cc([N+](=O)[O-])ccc1Cl)c1cc(-c2ccccc2)nc2ccccc12	none
O=C(O)/C=C(/CC(=O)O)C(=O)O	none (no result: SARS PLpro yeast, LmPK inhibitor, AMA1 RON2 block, RE007 growth inh)
O=C1NC2CCCCN2C12CCN(CCCN1c3ccccc3CCc3ccc(Cl)cc31)CC2 (configuration not stated)	none (no result: SARS PLpro yeast, LmPK inhibitor, AMA1 RON2 block, RE007 growth inh)

Source: PubChem (National Center for Advancing Translational Sciences (NCATS))
